This is a sample that favours compounds with a hit; in the whole collection about 32% have one here.
PostGolgi ctrl = yeast control strain growth, post-Golgi counter-screen | inhibition, % at 10 µM | 5% of 98,000 active | efflux-deficient yeast background strain, growth absorbance A615, 16 h | AID 738
CYP2C9 inh = inhibitors of human CYP2C9 | P11712 | CYP2C9 Supersomes, luciferin-H conversion, luminescence | 20% of 96,000 active | inhibition, % at 5 µM;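 active = blocking of liver enzyme CYP2C9 beyond about 50% at 5 µM, limit read from the data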
Target sequence (P11712 whole entry, looked up): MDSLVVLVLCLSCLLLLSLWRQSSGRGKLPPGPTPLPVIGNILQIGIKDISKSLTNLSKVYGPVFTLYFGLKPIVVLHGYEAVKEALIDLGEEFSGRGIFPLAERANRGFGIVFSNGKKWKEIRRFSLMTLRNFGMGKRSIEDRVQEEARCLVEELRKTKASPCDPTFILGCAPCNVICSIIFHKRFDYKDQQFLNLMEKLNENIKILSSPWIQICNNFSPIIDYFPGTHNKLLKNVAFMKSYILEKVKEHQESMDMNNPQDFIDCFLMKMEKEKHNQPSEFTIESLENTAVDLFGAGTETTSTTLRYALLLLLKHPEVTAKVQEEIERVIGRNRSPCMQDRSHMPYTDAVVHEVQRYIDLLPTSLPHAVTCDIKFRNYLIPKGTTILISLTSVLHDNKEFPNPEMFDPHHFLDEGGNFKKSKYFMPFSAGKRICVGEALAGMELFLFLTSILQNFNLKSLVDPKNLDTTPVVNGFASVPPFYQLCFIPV
PostGolgi yeast = growth inhibition of a yeast mutant, post-Golgi transport screen | AID 739 | inhibition, % at 10 µM | post-Golgi transport phenotypic cell assay | 0.9% of 98,000 active;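 also: yeast cells grown in 1536-well plates; yeast grown about 18 h at 30C before absorbance read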
CYP2C19 inh = blocks human cytochrome P450 2C19; P33261; CYP2C19 Supersomes, luciferin-H EGE luminescence, 30 min; inhibition, % at 5 µM; 21% of 96,000 active;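 active = CYP2C19 inhibition above a set limit at 5 µM in the primary screen, cut at about 50% in these data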;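 also: plate controls were negative control wells for no effect and 2.5 mM tranylcypromine positive control for full effect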
CYP2C9 activ = CYP2C9 (human) activation | 1.4% of 96,000 active | P11712 | recombinant CYP2C9, luciferin-H conversion, luminescence; active compounds read high; factor 1 = untreated enzyme, 0 = blocked | activation factor at 5 µM;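 active = activation factor of 2 or more for CYP2C9 at a 5 µM dose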;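 also: 0 = sulfaphenazole-blocked wells and 1 = vehicle-only wells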
CYP2C19 activ = increases human CYP2C19 enzyme activity. P33261. recombinant CYP2C19, luciferin-H EGE luminescence; active compounds read high; 0 = fully inhibited enzyme, 1 = untreated enzyme. activation factor at 5 µM. 96,000 tested, under 10 active;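 active = activation factor of at least 2 at 5 µM in the primary screen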;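 also: 0 = wells with 2.5 mM tranylcypromine and 1 = vehicle-only wells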
Active calls of the source: *; x = not tested or not shown. Rule as the data show it, unless noted: active = inhibition above about 30%; inactive = the rest.

SMILES	PostGolgi ctrl	CYP2C9 inh	PostGolgi yeast	CYP2C19 inh	CYP2C9 activ	CYP2C19 activ
Cc1cc(NCc2ccccc2)nc(N2CCOCC2)n1	22.1	-0.9	8.0	-2.7	1	1
CCOCCCn1c(=O)c(NC(=O)c2ccc(OCC)cc2)c2n(c1=S)CCCCC2	8.8	25.9	-0.3	6.6	0.7	0.9
N#CC1=C(SCC(N)=O)NC2=C(C(=O)c3ccccc32)C1c1ccc(Cl)cc1 (stereo unspecified)	10.5	63.0*	4.0	47.6	0.4	0.5
O=C(Nc1cccc(C(F)(F)F)c1)c1ccco1	6.5	-33.0	-2.0	2.8	1.3	1
CCOc1ccc2nc3c(cc2c1)CN(CCCO)C(=NCCOC)S3	27.0	82.7*	-5.0	67.1*	0.2	0.3
Cc1ccc2cccc(S(=O)(=O)N3CCN(c4cccc(Cl)c4)CC3)c2n1	57.4*	10.6	1.7	92.0*	0.9	0.1
CCOC(=O)C1=C(N)OC2=C(C(=O)CC(C)(C)C2)C1c1ccco1 (stereo unspecified)	-1.2	35.5	1.0	20.9	0.6	0.8
Nc1cc(N)nc(SCC(=O)Nc2ccc(Br)cc2Cl)n1	x	55.5*	x	74.1*	0.4	0.3
COc1cc(C(=O)NCc2cccc3ccccc23)ccc1OCc1ccccc1	4.3	69.4*	4.2	21.5	0.3	0.8
Cc1ccc(NC(=O)CS(=O)CC(=O)Nc2ccc3c(c2)OCO3)cc1Cl (stereo unspecified)	-0.6	50.8*	11.7	11.0	0.5	0.9
Cn1c(=O)c2c(ncn2CC(=O)Nc2ccc(Cl)cc2Cl)n(C)c1=O	10.1	13.0	-4.7	18.3	0.9	0.8
O=C(NCc1ccccc1)c1cccnc1N1CCOCC1	3.0	x	-5.8	x	x	x
COc1ccccc1-c1cc(C(=O)NCCN2CCOCC2)no1	4.9	-123.2	10.9	-0.8	2.2*	1
C/C=C(\C)CN1CCc2cc(OC)c(OC)cc2C1	2.4	9.3	-0.5	39.5	0.9	0.6
COc1ccc(-n2nc3c(c2NC(=O)c2ccc(Br)cc2)CS(=O)C3)cc1 (stereo unspecified)	9.0	25.2	2.0	-7.1	0.7	1.1
O=C(COC(=O)C1CCN(S(=O)(=O)c2cccc3cccnc23)CC1)c1ccc([N+](=O)[O-])cc1	1.6	-50.8	-4.8	-8.9	1.5	1.1
COc1ccccc1-c1nc(S(=O)(=O)c2ccc(Cl)cc2)c(N(C)C)o1	23.9	-28.7	10.5	-14.9	1.3	1.1
CCn1cc(C(=O)NCc2ccc(Cl)cc2)c(=O)c2cc(S(=O)(=O)N3CCOCC3)ccc21	15.4	42.2	-6.4	-16.7	0.6	1.2
COc1ccc(N=C2SC(C(=O)O)CC(=O)N2Cc2ccc(OC)c(OC)c2)cc1 (stereo unspecified)	5.3	33.0	-1.2	16.2	0.7	0.8
CC1(C)NC(=O)N(CC(O)CN2CCOCC2)C1=O (stereo unspecified)	0.3	44.6	14.7	56.0*	0.6	0.4
O=C1CC(Cc2ccc(Cl)cc2)C(=O)N1c1ccccn1 (stereo unspecified)	3.2	-1.1	7.3	43.6	1	0.6
Cc1nn(CC(=O)NCc2ccc(OC(C)C)cc2)c(=O)c2cc3occc3n12	8.6	-31.7	0.2	8.2	1.3	0.9
CC(=O)OC1COC(n2ccc3ccccc32)C(OC(C)=O)C1OC(C)=O (stereo unspecified)	-10.7	27.2	4.9	67.1*	0.7	0.3
O=S(=O)(c1ccccc1)c1cccc(S(=O)(=O)N2CCCCC2)c1	13.5	-23.3	14.9	87.3*	1.2	0.1
Cc1cc(C)c2ccc(C(=O)O)nc2c1O	4.1	-12.5	-5.3	-13.3	1.1	1.1
SMILES	PostGolgi ctrl	CYP2C9 inh	PostGolgi yeast	CYP2C19 inh	CYP2C9 activ	CYP2C19 activ
COC(=O)c1nnn(CC(=O)Nc2cccc(OC)c2)c1C(=O)OC	-3.6	63.0*	2.2	37.3	0.4	0.6
COc1ccc(OC)c(C2C(C(=O)c3cccs3)=C(O)C(=O)N2CCN(C)C)c1 (stereo unspecified)	3.8	-2.7	-12.7	-6.3	1	1.1
COc1ccc2ccccc2c1C1CC(=O)N2CN(C3CCCCC3)CSC2=C1C#N (stereo unspecified)	6.1	89.5*	-7.7	55.2*	0.1	0.4
CCC(C)(C)NC(=O)CN(C(=O)c1snc(C(N)=O)c1N)c1ccc2c(c1)OCO2	11.7	56.8*	-5.7	38.4	0.4	0.6
CC(=O)Nc1ccc(C(=O)OCC(=O)c2ccc(C)c([N+](=O)[O-])c2)cc1	26.2	50.7*	-11.5	30.5	0.5	0.7
COc1ccccc1N(CC(=O)N1CCCCCC1)S(C)(=O)=O	-3.5	-3.9	-3.6	-9.5	1	1.1
CCOc1ccc(Cc2c(Cl)nc(N)nc2Cl)cc1	17.9	-3.9	8.2	52.7*	1	0.5
O=C(Nc1ccc(Cl)cc1)N1CC=CCC1	-2.7	7.3	4.9	23.3	0.9	0.8
Cc1ccc(C)c(N2CCN(C(=O)c3cn(C)c4ccc(S(=O)(=O)N(C)C)cc4c3=O)CC2)c1	3.2	2.8	-4.0	38.2	1	0.6
COc1ccc(S(=O)(=O)N2CCCC2C(=O)Nc2nc3c(s2)CCCC3)cc1 (stereo unspecified)	14.7	80.1*	-2.8	39.8	0.2	0.6
Cc1cccc(C)c1NC(=O)c1c(-c2ccccc2)noc1C	5.5	10.3	-0.3	43.3	0.9	0.6
COc1ccc(CNC(=O)c2cc(-c3ccccc3OC)on2)cc1	15.6	-165.4	0.9	-1.7	2.7*	1
Cc1c(C)c2ccc(OC3CCCCC3=O)cc2oc1=O (stereo unspecified)	4.8	14.0	0.5	4.3	0.9	1
Cc1cc(NC(=O)CSC2=Nc3ccccc3C3=NC(Cc4ccccc4)C(=O)N23)n[nH]1 (stereo unspecified)	8.3	11.6	-7.8	7.1	0.9	0.9
COC(=O)C1CCN(C(=O)c2c(-c3ccccc3Cl)noc2C)CC1	5.6	14.8	-1.1	54.3*	0.9	0.5
O=C(O)c1cc2sccc2s1	1.5	7.6	-10.8	6.3	0.9	0.9
O=C(Oc1ccc(Cl)cc1N1C(=O)CCC1=O)c1ccco1	-2.1	6.3	7.3	10.9	0.9	0.9
O=C(CC(c1ccccc1)c1ccccc1)NCCO	2.0	17.1	-0.9	18.8	0.8	0.8
Cc1nnc(NC(=O)C2CCN(c3nnnn3-c3ccccc3)CC2)s1	-3.2	11.4	-6.5	17.5	0.9	0.8
CN(Cc1ccccc1)C(=O)Cn1cccc1C(=O)c1ccccc1	-3.7	29.7	-4.3	69.8*	0.7	0.3
Cc1cc2ncn(CC(O)COc3cccc(C(=O)O)c3)c2cc1C (stereo unspecified)	-6.7	-15.7	35.2*	-13.4	1.2	1.1
CCc1ccc(NC(=O)c2cc(-c3ccc(OC)cc3)on2)cc1	-0.2	13.8	-5.9	-3.6	0.9	1
O=C1OCCC1Sc1nc2cc(Cl)ccc2s1 (stereo unspecified)	19.6	-163.0	8.2	91.7*	2.6*	0.1
C=C(c1ccc(O)cc1)c1ccc(O)cc1	8.8	98.2*	-14.3	96.0*	0	0
COc1ccc(C(C)=O)cc1COC(=O)c1ccc(OCc2c(C)noc2C)cc1	-8.8	75.9*	13.5	88.4*	0.2	0.1

Assay outcomes from PubChem.
